L3MBTL1 block: inhibitors of human L3MBTL1; Q9Y468; AlphaScreen L3MBTL1–H3K9me1 peptide binding; Potency, µM (titrated, usually from 57.1 µM), usual class: inhibitors; 0.66% of 230,000 active; note: nearly all actives have a fitted effect of over 60% in size
Target sequence (Q9Y468 whole entry, looked up): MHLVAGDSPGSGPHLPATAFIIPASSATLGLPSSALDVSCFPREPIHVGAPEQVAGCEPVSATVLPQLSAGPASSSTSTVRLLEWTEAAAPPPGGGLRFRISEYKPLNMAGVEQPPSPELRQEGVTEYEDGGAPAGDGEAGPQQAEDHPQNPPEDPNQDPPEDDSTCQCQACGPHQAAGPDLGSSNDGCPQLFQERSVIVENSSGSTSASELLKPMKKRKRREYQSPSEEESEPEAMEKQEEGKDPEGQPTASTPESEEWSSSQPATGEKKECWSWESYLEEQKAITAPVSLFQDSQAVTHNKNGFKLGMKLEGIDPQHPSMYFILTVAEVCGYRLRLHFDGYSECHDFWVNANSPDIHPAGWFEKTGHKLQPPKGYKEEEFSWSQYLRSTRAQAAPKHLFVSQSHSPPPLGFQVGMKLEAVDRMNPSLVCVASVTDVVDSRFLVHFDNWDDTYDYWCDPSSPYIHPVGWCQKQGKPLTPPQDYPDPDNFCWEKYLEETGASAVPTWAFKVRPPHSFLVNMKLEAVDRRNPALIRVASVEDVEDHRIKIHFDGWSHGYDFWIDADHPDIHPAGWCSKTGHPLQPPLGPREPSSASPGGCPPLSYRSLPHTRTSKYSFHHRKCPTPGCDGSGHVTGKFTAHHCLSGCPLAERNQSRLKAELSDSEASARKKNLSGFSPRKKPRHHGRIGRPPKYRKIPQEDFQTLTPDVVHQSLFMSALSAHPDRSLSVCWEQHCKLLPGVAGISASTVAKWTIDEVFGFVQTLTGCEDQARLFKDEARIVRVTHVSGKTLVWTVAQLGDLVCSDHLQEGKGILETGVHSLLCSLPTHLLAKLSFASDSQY
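Read-out is AlphaScreen signal from streptavidin donor and nickel chelate acceptor beads (10 ug/mL final each) bridging L3MBTL1 (50 nM) and biotinylated K9-monomethylated H3(1-15) peptide (75 nM), after 30 min compound exposure at room temperature.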
BAZ2B block: inhibitors of human BAZ2B bromodomain; Q9UIF8; AlphaScreen BAZ2B-H3K14Ac peptide displacement; Potency, µM (series often up to 114 µM), usual class: inhibitors; 4.4% of 360,000 active; note: nearly all actives have a fitted effect of over 60% in size
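Compounds, titrated to a top concentration of 110 uM, were incubated 30 min at room temperature with preformed BAZ2B/acetyl-K14 H3 peptide complex (50 nM each). Proximity signal was measured by AlphaScreen after 20 min with beads.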
HP1b binding inh: HP1-beta chromodomain-methylated histone interaction inhibition. P83916. AlphaScreen HP1-beta / biotin-H3K9me3 peptide binding. Potency, µM (series often up to 114 µM), most hits filed as inhibitors. 0.56% of 390,000 active. AID 540317; note: nearly all actives have a fitted effect of over 70% in size
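AlphaScreen: HP1-beta (50 nM) preformed 30 min with biotin-H3(1-18)K9me3 peptide (50 nM) in PBS pH 7.4, 0.01% Tween-20. Compound added for 30 min at RT, then streptavidin donor/nickel chelate acceptor beads (10 ug/mL) for 30 min.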
Sfp inh: Sfp phosphopantetheinyl transferase inhibition. Q9F4F7. 3.5% of 310,000 active. Potency, µM, most hits filed as inhibitors. Biochemical Sfp PPTase activity, qHTS;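 note: the enzyme is Sfp with the accession as filed and its product quenches rhodamine fluorescence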
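Fluorescence-quenching assay: 15 nM Sfp-PPTase preincubated 15 min at room temperature with compound, then 5 uM rhodamine-CoA and 12.5 uM BHQ-2-labelled YbbR peptide added. Fluorescence (ex 525/em 598 nm) read at start and after 30 min; difference gives rate.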
G9a inh: inhibitors of human histone lysine methyltransferase G9a; 8.8% of 350,000 active; G9a H3K9 monomethylation, AlphaScreen, 2 h; Potency, µM (top dose mostly 102 µM), hits mostly inhibitors; Q96KQ7; note: nearly all actives have a fitted effect of over 75% in size
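Readings reflect AlphaScreen signal from monomethyl-H3K9 antibody detection. HMT at 20 nM; substrate b-H3K9 500 nM; cofactor SAM 20 uM; 2 h RT reaction; compounds tested as titrations in qHTS with 15 min preincubation.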
JMJD2A Tudor inh: JMJD2A Tudor domain (human) inhibition. O75164. Potency, µM (series often up to 114 µM), hits mostly inhibitors. AlphaScreen JMJD2A-Tudor / H3K4me3 peptide binding. 4.4% of 390,000 active; note: nearly all actives have a fitted effect of over 50% in size
A number is an active result; - = inactive; ? = inconclusive; . = no result shown; ! = not confirmed by another sample; [ ] = another dose, or the depositor's remark. Rows were chosen to be rich in hits. Some 12% of all compounds tested hit in one or more screens of this group. Calls come from the whole dose curve; as a rule, active = well fitted curve in the direction sought with a large enough effect; inconclusive = small, poorly fitted or top-dose-only effect, or another doubt; inactive = no such curve, though single readings can be large; an effect the other way counts as inactive or inconclusive.

SMILES	L3MBTL1 block	BAZ2B block	HP1b binding inh	Sfp inh	G9a inh	JMJD2A Tudor inh
CCOC(=O)c1cnc(Nc2nc3ccccc3o2)nc1CN1CCN(C)CC1	-	79µM	-	-	-[0.501 µM]	?
COc1ccc2c(c1)C(=O)[C@H](OC(=O)NCCc1ccc(OC)c(OC)c1)[C@@H](c1ccc(OC)c(Br)c1)O2	.	.	.	-	.	.
O=C(CCN1C(=O)/C(=C/c2ccccc2)SC1=S)Nc1ccccn1	.	?	-	-	-	?
O=C(OCC(=O)N1CCCCCC1)c1ccc(Cl)c(S(=O)(=O)N2CCCC2)c1	-	.	?	-	-	20µM
Cn1c2c(c3cnc4cc(Cl)ccc4c31)CNCC2	.	.	-	.	.	-
COc1ccc(OC)c(NC(=O)c2c(NC(=O)c3ccco3)sc3c2CCC3)c1	-	-	.	-	-[12.7 µM]	.
Cc1cc(NC(=O)CCOc2ccc(F)cc2)no1	-	-	-	-	56.2µM	-
CCc1ccc(NC(=O)Nc2cccs2)cc1	-	?	-	50µM	10µM	-
Cc1oc2ccc(O)c(CN3CCCC(C)C3)c2c1C(=O)Nc1ccccc1 (stereo not given)	.	-	-	.	-	-
COC(=O)C(Cc1c[nH]c2ccccc12)NC(=O)C(C)C (stereo not given)	-	-	-	-	-	-
CCC(C)(C)n1nnnc1C(c1cc2cc(C)cc(C)c2[nH]c1=O)N1CCN(C(=O)c2ccco2)CC1 (stereo not given)	-	-	-	44.7µM	?	-
COc1ccc2nc(NNC(=O)c3cc(=O)c4ccccc4o3)sc2c1	-	50.1µM	?	12.6µM	8.91µM	56.2µM
COc1ccc(-c2onc(C)c2-c2ccccc2)c(O)c1	.	-	-	-	-	-
CC(C)Cn1cnc2sc3c(c2c1=N)CCCC3	.	-	-	-	-	-
COc1ccc(CNC(=O)c2ccc(CN3C(=O)C(C)=C(c4ccc(C)cc4)S3(=O)=O)cc2)cc1	.	-	-	.	-	-
Fc1ccc2[nH]c(-c3cccs3)cc2c1	.	-	-	.	-	-
O=S(=O)(NCCc1ccccc1)c1ccccc1Br	.	.	-	-	.	-
CC(C)CCNC(=O)c1ccc(C2SCC(=O)N2Cc2ccco2)cc1 (stereo not given)	-	-	-	8.9µM	?	-
Cn1c2ccccc2c2nnc(SCCOc3ccccc3)nc21	.	.	-	.	.	-
CC[n+]1ccc(C)c2cc(P(=O)(c3ccccc3)c3ccccc3)ccc21	.	44.7µM	?	-	?	?
CC[Si](CC)(CC)O[C@H]([C@@H](C)COCOC)[C@@H](C)COCc1ccc(OC)cc1	.	.	-	-	.	-
COc1cc(/C=N/NC(=S)NCCN2CCOCC2)cc(OC)c1OC	-	-	-	?	-	-
O=C(CCN1C(=O)/C(=C/c2ccc3c(c2)OCO3)SC1=S)Nc1ccc(C(=O)O)cc1	.	35µM	?	-	-[2.33 µM]	45µM
Cc1cc(Cl)c(OCCn2ccnc2)c(Br)c1	-	?	?	?	.	18µM
COc1ccc(NS(=O)(=O)c2cc(NC(=O)c3cnc(C)cn3)ccc2N2CCCCC2)cc1	-	-	-	-	-	-
SMILES	L3MBTL1 block	BAZ2B block	HP1b binding inh	Sfp inh	G9a inh	JMJD2A Tudor inh
CCc1noc(C)c1C(=O)Nc1nc2ccc(S(C)(=O)=O)cc2s1	-	-	-	.	50.1µM	-
COc1ccc(OC)c(C2CC(=O)N3CN(c4ccccc4F)CSC3=C2C#N)c1 (stereo not given)	.	22.4µM	14.1µM	?	2.24µM	22.4µM
C/C(CCN1CCc2nc(-c3ccccc3)c(-c3ccccc3)cc2C1)=N\O[C@@H](C)c1cc(-c2c(C)cc(C)cc2C)no1	-	-	-	-	?	-
Clc1ccc(OCCn2ccnc2)c(Cl)c1	-	50µM	?	-	?	3.5µM
Cc1c(N=c2scc(-c3ccccc3)n2C)c(=O)n(-c2ccccc2)n1C	.	?	-	-	-	-
Cc1nnc(NC(=O)CSc2ccc3nnc(-c4ccccn4)n3n2)s1	.	.	-	-	-	79.4µM
Cc1cccc(C(=O)n2c(=S)nc3ccccn32)c1	.	-	-	40µM	2.2µM	-

Source: PubChem (National Center for Advancing Translational Sciences (NCATS))
